Nine compounds from PubChem BioAssay (EPA / NIEHS) can be followed below.

Activity calls are given as the source filed them. Rule for the calls: active = hit-call score of the fitted dose curve at least 0.9, where 1 is the maximum; inactive = score below 0.9.

Assay [1] is described as follows: ATG_GLI_CIS: Attagene CIS-FACTORIAL HepG2 Assay for human Zinc Finger Protein GLI1 (AID 2282945). The settings on record: HepG2, Attagene cis-factorial reporter mRNA, GLI element; actives raise or lower the signal. An outline of the steps:
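Transiently transfected HepG2 cells report endogenous transcription factor activity via cis-element-driven reporter units. After 24 h compound exposure, reporter mRNA was measured by RT-PCR with capillary electrophoresis; bidirectional fitting against DMSO baseline.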

A short description of assay [2]: ATG_GRE_CIS: Attagene CIS-FACTORIAL HepG2 Assay for human Glucocorticoid Response Elements (GRE) (AID 2282947). The settings on record: HepG2 GRE cis-reporter, Attagene multiplex mRNA; actives raise or lower the signal. An outline of the steps: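 Endogenous transcription factor activity is read through cis-element reporter constructs transiently transfected into HepG2 cells. After 24 h treatment, labelled RT-PCR products are resolved by capillary electrophoresis; DMSO sets baseline for bidirectional curve fitting.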

Assay [3] is described as follows: ATG_ISRE_CIS: Attagene CIS-FACTORIAL HepG2 Assay for human Interferon Regulatory Factor 1 (IRF1) binding to an Interferon-Stimulated Response Element (ISRE) (AID 2282948). The settings on record: HepG2 ISRE cis-reporter (Attagene), mRNA transcription readout; actives raise or lower the signal. An outline of the steps:
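Transfected HepG2 (multiple reporter transcription units, cis elements) dosed 24 h. RNA → oligo(dT) RT → PCR → 6-FAM primer extension → HpaI → CE. DMSO = negative control/baseline.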

Assay [4] can be described thus: ATG_M_32_CIS: Attagene CIS-FACTORIAL HepG2 Assay for M32 Transcription Factor (Internal Marker) (AID 2282949).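 Note: background control marker of the multiplexed CIS panel rather than a real target.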 The settings on record: HepG2 Attagene cis-factorial M32 reporter, mRNA; actives raise or lower the signal. An outline of the steps:
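Internal background marker read-out: RT-PCR/capillary electrophoresis fluorescence of reporter transcripts from transiently transfected HepG2 cells after 24 h chemical exposure. Activity fitted bidirectionally relative to DMSO negative control.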

Assay [5] in a line: ATG_M_06_CIS: Attagene CIS-FACTORIAL HepG2 Assay for M06 Transcription Factor (Internal Marker) (AID 2282950). The settings on record: HepG2 Attagene CIS-FACTORIAL M06 internal marker reporter; actives raise or lower the signal. An outline of the steps:
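Read-out is fluorescence of labelled reporter cDNA fragments resolved by capillary electrophoresis after RT-PCR. Cells: HepG2 carrying transfected cis-promoter reporter units, treated 24 h. Gain or loss of signal fitted relative to DMSO.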

The target of assay [6] is Hypoxia-inducible factor 1-alpha (Homo sapiens) (UniProt Q16665). The assay can be described thus: ATG_HIF1a_CIS: Attagene CIS-FACTORIAL HepG2 Assay for human Hypoxia Inducible Factor 1 (HIF1A) (AID 2282951). The settings on record: HepG2 Attagene cis-factorial HIF1a reporter transcription; actives raise or lower the signal. The essentials: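 In this multiplexed cell assay, HepG2 cells bearing transfected cis reporters are dosed for 24 h and reporter mRNA is read by RT-PCR plus capillary electrophoresis; signal increases and decreases are both scored against DMSO.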
Hypoxia-inducible factor 1-alpha (Homo sapiens), sequence (Q16665 whole entry, looked up): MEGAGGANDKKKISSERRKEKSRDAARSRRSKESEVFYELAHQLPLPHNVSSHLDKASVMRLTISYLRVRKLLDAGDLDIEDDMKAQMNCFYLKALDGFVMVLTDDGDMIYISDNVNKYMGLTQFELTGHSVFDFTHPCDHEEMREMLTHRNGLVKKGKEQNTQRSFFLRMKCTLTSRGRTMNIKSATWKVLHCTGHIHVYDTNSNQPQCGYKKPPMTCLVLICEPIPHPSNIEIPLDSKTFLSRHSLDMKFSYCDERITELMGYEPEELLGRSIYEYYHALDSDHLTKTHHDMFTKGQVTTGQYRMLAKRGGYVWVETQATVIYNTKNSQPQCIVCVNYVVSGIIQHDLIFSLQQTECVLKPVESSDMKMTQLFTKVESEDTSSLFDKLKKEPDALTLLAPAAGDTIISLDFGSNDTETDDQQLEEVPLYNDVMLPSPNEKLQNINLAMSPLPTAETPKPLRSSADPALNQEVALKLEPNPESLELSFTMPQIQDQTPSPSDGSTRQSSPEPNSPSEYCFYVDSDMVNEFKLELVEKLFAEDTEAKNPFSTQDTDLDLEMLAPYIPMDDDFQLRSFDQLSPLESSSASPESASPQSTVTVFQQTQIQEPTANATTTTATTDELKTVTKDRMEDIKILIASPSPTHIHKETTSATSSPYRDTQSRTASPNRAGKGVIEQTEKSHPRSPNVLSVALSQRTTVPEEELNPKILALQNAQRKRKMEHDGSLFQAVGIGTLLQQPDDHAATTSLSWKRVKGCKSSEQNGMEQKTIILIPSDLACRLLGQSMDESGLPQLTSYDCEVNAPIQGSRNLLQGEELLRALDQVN

The target of assay [7] is Hepatocyte nuclear factor 6 (Homo sapiens) (UniProt Q9UBC0). Description: ATG_HNF6_CIS: Attagene CIS-FACTORIAL HepG2 Assay for human Hepatocyte Nuclear Factor 6 (HNF6) (AID 2282952). The settings on record: HepG2 Attagene cis-factorial HNF6 reporter transcription; actives raise or lower the signal. The essentials: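 HepG2 cells transiently transfected with cis-element-driven multiple reporter transcription units, dosed 24 h; reporter mRNA quantified by RT-PCR, FAM primer extension, HpaI digestion and capillary electrophoresis; bidirectional fit versus DMSO baseline.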
Hepatocyte nuclear factor 6 (Homo sapiens), sequence (Q9UBC0 whole entry, looked up): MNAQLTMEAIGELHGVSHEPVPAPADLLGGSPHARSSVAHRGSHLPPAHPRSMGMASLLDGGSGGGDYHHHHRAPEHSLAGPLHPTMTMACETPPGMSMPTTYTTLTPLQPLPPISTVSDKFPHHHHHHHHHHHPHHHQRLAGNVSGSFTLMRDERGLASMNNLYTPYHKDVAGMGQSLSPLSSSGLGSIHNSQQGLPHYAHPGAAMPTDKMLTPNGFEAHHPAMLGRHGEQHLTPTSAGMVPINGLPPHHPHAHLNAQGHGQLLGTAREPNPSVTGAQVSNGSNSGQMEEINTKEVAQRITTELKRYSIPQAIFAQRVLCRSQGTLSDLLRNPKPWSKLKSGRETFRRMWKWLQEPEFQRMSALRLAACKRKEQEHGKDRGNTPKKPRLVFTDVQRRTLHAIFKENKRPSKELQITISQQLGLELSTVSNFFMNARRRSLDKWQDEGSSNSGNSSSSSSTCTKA

Assay [8] addresses Heat shock factor protein 1 (Homo sapiens) (UniProt Q00613). Description: ATG_HSE_CIS: Attagene CIS-FACTORIAL HepG2 Assay for human Heat Shock Transcription Factor 1 (HSE) (AID 2282953). The settings on record: HepG2 HSE cis-reporter, Attagene RNA transcription; actives raise or lower the signal. The essentials:
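HepG2, transient MRTU transfection, cis-promoter reporters (endogenous TF activity). 24 h compound. RNA → oligo(dT) RT → PCR → 6-FAM primer extension → HpaI cut → CE. Bidirectional fit vs DMSO.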

The nature of assay [9]: ATG_MRE_CIS: Attagene CIS-FACTORIAL HepG2 Assay for human Metal Responsive Element (MRE) (AID 2282954). The settings on record: HepG2 MRE cis-reporter transcription, Attagene multiplex; actives raise or lower the signal. The essentials:
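Fluorescent reporter fragments separated by capillary electrophoresis give mRNA induction for the MRE unit after 24 h treatment of transfected HepG2 cells. Endogenous transcription-factor activity is read; DMSO serves as negative control and baseline.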

Assay [10] deals with Paired box protein Pax-6 (Homo sapiens) (UniProt P26367). Description: ATG_Pax6_CIS: Attagene CIS-FACTORIAL HepG2 Assay for human Paired Box 6 (PAX6) (AID 2282956). The settings on record: HepG2 CIS-FACTORIAL PAX6 reporter transcription, RNA readout; actives raise or lower the signal. The essentials:
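Transient MRTU transfection of HepG2 → compound exposure 24 h → TriZol RNA, oligo(dT) RT → PCR, 6-FAM primer extension, HpaI cut → capillary electrophoresis; activity fitted both directions against DMSO.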

Assay [11] can be described thus: ATG_PXRE_CIS: Attagene CIS-FACTORIAL HepG2 Assay for human Pregnane X Receptor Element (PXRE) (AID 2282957). The settings on record: HepG2 Attagene CIS-FACTORIAL PXRE reporter, mRNA; actives raise or lower the signal. An outline of the steps: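 HepG2 cells transiently transfected with cis-regulated multiple reporter transcription units; endogenous factor activity measured as reporter mRNA 24 h after dosing. RT-PCR, fluorescent primer extension, HpaI digestion, capillary electrophoresis; bidirectional fit versus DMSO baseline.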

Assay [12] in a line: ATG_PPRE_CIS: Attagene CIS-FACTORIAL HepG2 Assay for human Peroxisome Proliferator-activated Response Element (PPRE) (AID 2282958). The settings on record: HepG2 PPRE cis-element reporter, Attagene transcription factor profiling; actives raise or lower the signal. The essentials:
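Multiplexed reporter transcription units under cis-regulatory promoters were transfected into HepG2 cells to capture endogenous factor activity. A 24 h incubation preceded RNA isolation and fluorescent RT-PCR fragment analysis.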

Assay [13] is described as follows: ATG_Sox_CIS: Attagene CIS-FACTORIAL HepG2 Assay for human SRY-box transcription factor (SOX) (AID 2282960). The settings on record: HepG2 Attagene cis-factorial SOX reporter, mRNA; actives raise or lower the signal. The essentials:
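After 24 h of chemical treatment, transfected HepG2 reporter cells are lysed for total RNA. Transcript levels come from RT-PCR with labelled primer extension and capillary electrophoresis, analysed bidirectionally versus DMSO.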

The target of assay [14] is Transcription factor Sp1 (Homo sapiens) (UniProt P08047). Description: ATG_Sp1_CIS: Attagene CIS-FACTORIAL HepG2 Assay for human Specificity Protein 1 (Sp1) (AID 2282961). The settings on record: HepG2 Sp1 cis-reporter transcription, actives raise or lower the signal. The essentials: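 Sp1-driven reporter mRNA, read as capillary electrophoresis fluorescence after RT-PCR, in transiently transfected HepG2 cells dosed for 24 h; signal change in either direction relative to DMSO.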
Transcription factor Sp1 (Homo sapiens), sequence (P08047 whole entry, looked up): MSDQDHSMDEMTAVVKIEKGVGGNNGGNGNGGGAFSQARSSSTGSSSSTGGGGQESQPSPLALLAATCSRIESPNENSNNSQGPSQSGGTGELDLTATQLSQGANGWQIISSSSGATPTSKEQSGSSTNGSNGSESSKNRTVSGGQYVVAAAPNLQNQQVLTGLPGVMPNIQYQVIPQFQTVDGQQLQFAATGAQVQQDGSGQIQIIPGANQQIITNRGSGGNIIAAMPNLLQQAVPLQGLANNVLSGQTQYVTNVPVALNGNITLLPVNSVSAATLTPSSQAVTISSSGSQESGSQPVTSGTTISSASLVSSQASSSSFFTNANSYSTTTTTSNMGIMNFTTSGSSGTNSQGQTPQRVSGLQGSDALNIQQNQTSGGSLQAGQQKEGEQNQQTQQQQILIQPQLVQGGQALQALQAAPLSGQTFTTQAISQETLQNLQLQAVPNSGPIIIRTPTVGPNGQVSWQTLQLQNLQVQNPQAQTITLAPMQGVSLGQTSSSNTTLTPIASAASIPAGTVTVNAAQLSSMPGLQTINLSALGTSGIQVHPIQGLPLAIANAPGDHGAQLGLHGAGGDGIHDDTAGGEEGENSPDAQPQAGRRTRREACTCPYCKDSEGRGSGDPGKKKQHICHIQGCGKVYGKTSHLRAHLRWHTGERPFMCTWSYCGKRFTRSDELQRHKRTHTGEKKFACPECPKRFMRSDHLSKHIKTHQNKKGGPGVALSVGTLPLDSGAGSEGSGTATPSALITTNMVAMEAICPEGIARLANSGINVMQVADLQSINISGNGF

Assay [15] in a line: ATG_SREBP_CIS: Attagene CIS-FACTORIAL HepG2 Assay for human Sterol Regulatory Element Binding (SREBP) (AID 2282962). The settings on record: HepG2 Attagene cis-factorial SREBP reporter, mRNA; actives raise or lower the signal. The essentials: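 Transfected HepG2 (cis-regulated reporter library, endogenous TFs) → compound 24 h → total RNA → oligo(dT) RT → reporter-specific PCR → FAM primer extension, HpaI cut → CE fluorescence. Fit bidirectional vs DMSO.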

For assay [16], the target named is Signal transducer and activator of transcription 3 (Homo sapiens) (UniProt P40763). The assay can be described thus: ATG_STAT3_CIS: Attagene CIS-FACTORIAL HepG2 Assay for human Signal Transducer and Activator of Transcription 3 (STAT3) (AID 2282963). The settings on record: HepG2, Attagene cis-factorial STAT3 reporter transcription; actives raise or lower the signal. An outline of the steps:
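Values derive from bidirectional fits relative to DMSO of reporter mRNA levels, measured by RT-PCR with capillary electrophoresis, in HepG2 cells carrying transiently transfected cis-regulated reporter units and exposed 24 h.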

Assay [17] in a line: ATG_TA_CIS: Attagene CIS-FACTORIAL HepG2 Assay for human TA Basal Promoter (AID 2282964). The settings on record: HepG2 Attagene CIS-factorial TA basal promoter reporter; actives raise or lower the signal. An outline of the steps:
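Read-out: fluorescent reporter-transcript fragments resolved by capillary electrophoresis after RT-PCR and HpaI digestion. Source: HepG2 cells carrying transiently transfected multi-reporter cis constructs, treated 24 h. Endpoint fitted bidirectionally relative to DMSO.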

Assay [18] is described as follows: ATG_PBREM_CIS: Attagene CIS-FACTORIAL HepG2 Assay for human Phenobarbital-responsive Enhancer Module (PBREM) (AID 2282955). The settings on record: HepG2 PBREM cis-reporter, Attagene multiplexed transcription; actives raise or lower the signal. An outline of the steps:
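After a 24 h incubation with test chemical, transfected HepG2 cells yield total RNA; reporter-specific RT-PCR products are fluorescently labelled, HpaI-digested and resolved by capillary electrophoresis against ROX size standards.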

Assay [19] is described as follows: ATG_RORE_CIS: Attagene CIS-FACTORIAL HepG2 Assay for human RAR-related Orphan Receptor Element (RORE) (AID 2282959). The settings on record: HepG2 Attagene cis-factorial RORE reporter, mRNA; actives raise or lower the signal. An outline of the steps:
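Fluorescence intensity of reporter-specific cDNA fragments, separated by capillary electrophoresis, gives the signal. Source: HepG2 liver cells transiently transfected with cis-element reporters and exposed 24 h; DMSO-normalized bidirectional fit.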

Heat shock factor protein 1 (Homo sapiens), sequence (Q00613 whole entry, looked up): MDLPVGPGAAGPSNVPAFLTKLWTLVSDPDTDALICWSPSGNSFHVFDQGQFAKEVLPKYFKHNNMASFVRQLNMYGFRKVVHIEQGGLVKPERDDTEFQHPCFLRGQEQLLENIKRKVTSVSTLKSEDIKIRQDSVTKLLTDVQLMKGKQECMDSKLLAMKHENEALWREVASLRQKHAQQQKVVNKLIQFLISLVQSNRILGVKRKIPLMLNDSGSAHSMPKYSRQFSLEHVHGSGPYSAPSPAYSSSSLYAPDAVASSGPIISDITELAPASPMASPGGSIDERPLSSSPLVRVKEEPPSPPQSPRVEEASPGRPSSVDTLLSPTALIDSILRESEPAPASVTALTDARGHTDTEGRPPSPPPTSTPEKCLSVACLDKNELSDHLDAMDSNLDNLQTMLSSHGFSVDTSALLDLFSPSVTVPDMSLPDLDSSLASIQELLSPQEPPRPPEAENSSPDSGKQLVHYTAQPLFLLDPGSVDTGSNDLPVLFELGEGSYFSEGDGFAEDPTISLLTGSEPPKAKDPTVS
Signal transducer and activator of transcription 3 (Homo sapiens), sequence (P40763 whole entry, looked up): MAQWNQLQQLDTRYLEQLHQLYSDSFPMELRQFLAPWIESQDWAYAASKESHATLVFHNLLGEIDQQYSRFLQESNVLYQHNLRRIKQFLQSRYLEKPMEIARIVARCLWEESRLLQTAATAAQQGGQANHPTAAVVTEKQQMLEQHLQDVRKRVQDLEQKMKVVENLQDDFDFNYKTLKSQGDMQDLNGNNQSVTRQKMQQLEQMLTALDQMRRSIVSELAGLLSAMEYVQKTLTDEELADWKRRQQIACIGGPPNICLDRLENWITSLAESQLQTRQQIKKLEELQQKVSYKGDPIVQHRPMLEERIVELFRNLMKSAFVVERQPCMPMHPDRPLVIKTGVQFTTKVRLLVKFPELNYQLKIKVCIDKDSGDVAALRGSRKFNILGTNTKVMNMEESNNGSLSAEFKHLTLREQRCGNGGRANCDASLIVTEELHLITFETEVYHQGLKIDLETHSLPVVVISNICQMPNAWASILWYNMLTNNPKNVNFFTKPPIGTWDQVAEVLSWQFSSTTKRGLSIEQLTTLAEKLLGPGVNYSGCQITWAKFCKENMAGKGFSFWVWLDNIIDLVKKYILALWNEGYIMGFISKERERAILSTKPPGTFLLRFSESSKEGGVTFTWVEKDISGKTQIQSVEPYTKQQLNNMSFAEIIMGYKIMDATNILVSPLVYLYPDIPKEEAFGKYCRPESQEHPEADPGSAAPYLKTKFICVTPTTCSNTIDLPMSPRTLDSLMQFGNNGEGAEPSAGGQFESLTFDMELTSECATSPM
Paired box protein Pax-6 (Homo sapiens), sequence (P26367 whole entry, looked up): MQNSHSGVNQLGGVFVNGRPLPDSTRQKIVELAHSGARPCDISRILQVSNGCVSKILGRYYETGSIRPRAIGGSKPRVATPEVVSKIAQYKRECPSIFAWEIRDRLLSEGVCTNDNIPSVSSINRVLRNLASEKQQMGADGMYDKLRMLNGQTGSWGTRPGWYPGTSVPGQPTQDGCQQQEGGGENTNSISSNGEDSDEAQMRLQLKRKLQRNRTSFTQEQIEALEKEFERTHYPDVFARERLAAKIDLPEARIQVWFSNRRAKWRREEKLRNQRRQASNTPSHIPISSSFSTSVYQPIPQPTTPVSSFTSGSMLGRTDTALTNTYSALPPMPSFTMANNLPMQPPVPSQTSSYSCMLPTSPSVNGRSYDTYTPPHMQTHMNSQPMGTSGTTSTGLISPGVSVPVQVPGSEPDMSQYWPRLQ

Regarding `CCc1cccc(C)c1N`, the call in [1], in [2], in assay [3], in assay [4], in [5] and in assay [6] was inactive. Moreover, the outcome in assay [7], in assay [8], in assay [9], in [10], in assay [12] and in [13] was inactive. Also, the compound was called inactive in assay [14], in assay [15], in assay [16] and in [17]. Further, the AC50 in assay [11] is 47.7 µM (active).
Turning to `C=CC(=O)O[C@H]1C[C@@H]2CC[C@@]1(C)C2(C)C`, the AC50 was 186 µM (active) in [1]; 150 µM (active) in [4]; 161 µM (active) in assay [8]; 1.52 µM (active) in [11]; 29.7 µM (active) in assay [12]; 160 µM (active) in assay [14]. Also, the AC50 in assay [17] is 141 µM (active). Further, the compound was called inactive in assay [2], in [3], in assay [5], in assay [7], in assay [9] and in [18]. Moreover, the compound was classed as inactive in [10], in [13] and in assay [16].
On to `C=Cc1cccc(C)c1`, for which the call in [1], in [2], in assay [3], in assay [4], in assay [5] and in assay [6] was inactive. Also, the outcome in assay [7], in assay [8], in assay [18], in assay [10], in assay [12] and in assay [19] was inactive. Besides, the call in assay [13], in assay [14], in assay [15], in assay [16] and in assay [17] was inactive. Also, the concentration at half-maximal activity (AC50) in [11] was 13.3 µM (active).
For the compound `CCCCCCC=O`, the outcome in [1], in assay [2], in [3], in assay [4], in [5] and in assay [7] was inactive. In addition, the compound was called inactive in assay [8], in [9], in [10], in assay [11], in assay [19] and in assay [13]. Also, the compound was called inactive in assay [14], in [15], in [16] and in [17]. For the same compound, the AC50 in [12] is 81.6 µM (active).
Take `CC(C)(C)N`: the outcome in assay [1], in [2], in assay [3], in assay [4], in [5] and in assay [6] was inactive. Also, the outcome in assay [7], in assay [9], in assay [18], in assay [10], in assay [11] and in assay [12] was inactive. Moreover, the outcome in assay [19], in [13], in [14], in [15], in assay [16] and in assay [17] was inactive.
As for `O=C(O)c1ccc2c(c1)C(=O)OC2=O`, the outcome in [1], in [2], in assay [3], in assay [4], in [5] and in assay [6] was inactive. Also, the outcome in assay [7], in assay [8], in [9], in [10], in assay [11] and in assay [14] was inactive. The outcome in assay [15], in assay [16] and in [17] was inactive.
As for `CC(=O)C(C)C`, the outcome in assay [1], in [2], in assay [3], in assay [4], in [5] and in [6] was inactive. The compound was called inactive in assay [7], in [8], in assay [9], in assay [11], in [12] and in assay [13]. Moreover, the call in assay [14], in assay [15], in assay [16] and in assay [17] was inactive.
Turning to `c1ccc2c(c1)[nH]c1ccccc12`, the result in assay [1], in assay [2], in assay [3], in [4], in [5] and in [6] was inactive. Besides, the compound was classed as inactive in [7], in assay [8], in assay [18], in [10], in assay [12] and in [13]. Also, the outcome in assay [14], in assay [16] and in assay [17] was inactive. Further, the concentration at half-maximal activity (AC50) in assay [11] was 9.54 µM (active).
For `CCCSSCCC`, the call in [1], in assay [2], in assay [3], in [4], in assay [5] and in [6] was inactive. Also, the compound was classed as inactive in assay [7], in [9], in assay [18], in assay [10], in [11] and in [12]. In addition, the call in assay [19], in assay [13], in [14], in assay [16] and in assay [17] was inactive.
